Screens as filed in PubChem.
The list is not random: actives were taken first. Their share in the collection is about 2.2%.
BRCA1 expr up: qHTS Assay to Identify Small Molecule Activators of BRCA1 Expression. MCF7-BRCA1-FFLuc reporter, luminescence, 48 h; response scale: scaled: vehicle 0%, 10 µM genistein 100%. Potency, µM (doses to about 46.1 µM), without a hit: at the highest dose activation, usual class: activators. 380,000 tested, 1.1% active. AID 624202, 2012; note: potency is the fitted concentration of half-maximal effect; nearly all actives have a fitted effect of over 80% in size
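MCF7-BRCA1-FFLuc cells, 2000/well in phenol-red-free MEM, attached 2 h then treated 48 h at 37 C. Luciferase luminescence read 15 min after reagent; normalized to genistein maximum activation (10microM) and DMSO, concentration-response fitted.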
TrxR1 substrate: qHTS Assay for Substrates of Mammalian Selenoprotein Thioredoxin Reductase 1 (TrxR1): qHTS. Thioredoxin reductase 1, cytoplasmic (Rattus norvegicus), O89049. purified TrxR1 substrate turnover, NADPH consumption readout. Potency, µM (highest dose often 114 µM), for inactives: at the top dose activity change, negative = substrate turnover. 390,000 tested, 0.01% active. AID 588456, 2011; note: potency is the fitted concentration of half-maximal effect; % is set by controls: 0 for no effect and ±100 for the full control effect; nearly all actives have a fitted effect of over 50% in size
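Rat TrxR1, dispensed at 90 nM, was prereduced with 400 uM NADPH (final) for 5 min at ~22 deg C, then incubated with compound 15 min before 400 uM selenite. A first-read NADPH fluorescence drop versus no-compound background flagged substrates.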
IL-2 act: qHTS of IL-2 Activators; AID 652025, 2013; 360,000 tested, 0.065% active; activation, % (series mostly up to about 46 µM); IL-2 activation reporter assay, cell-based qHTS; stimulated with anti-CD3/CD4/CD28 beads; in transgenic mouse T cells; in the data active = activation above about 50%; inconclusive = mostly about 30% to 49%; note: 0% is about no effect
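EGFP and DsRed fluorescence is measured by plate cytometry in unstimulated transgenic mouse T cells exposed to compound for 60 minutes, then stimulated 18 hours at 37 degrees C with anti-CD3/anti-CD4 beads plus anti-CD28.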
Giardia killer: Small Molecules that selectively kill Giardia lamblia: qHTS. Giardia lamblia trophozoite viability. 340,000 tested, 0.15% active. activity change, % at 7.66 µM, hits read low. AID 540267, 2011; in the data active = activity change below about -80%; inconclusive = between about -30% and that limit;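 note: parasites exposed to compound for two days anaerobically before the ATP read; % is set by controls: 0 for no effect and ±100 for the full control effect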
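Luminescent ATP signal served as the viability read-out, measured 15-30 min after adding ATP detection reagent to trophozoites that had been incubated with compounds for 48 hrs at 37 deg C anaerobically at 100 cells/well.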
mIDH1 inhibitor: qHTS for Inhibitors of mutant isocitrate dehydrogenase 1 (IDH1): qHTS; Isocitrate dehydrogenase [NADP] cytoplasmic (Homo sapiens), O75874; IDH1-R132H enzyme, NADPH consumption, diaphorase/resazurin fluorescence; Potency, µM (highest dose often 76.6 µM), inactives show top-dose activity change, negative = inhibition, actives largely listed as inhibitors; 390,000 tested, 0.093% active; AID 602179, 2012; note: potency is the fitted concentration of half-maximal effect; % is set by controls: 0 for no effect and ±100 for the full control effect; nearly all actives have a fitted effect of over 65% in size
Target sequence (O75874 whole entry R132H, stated change not applied): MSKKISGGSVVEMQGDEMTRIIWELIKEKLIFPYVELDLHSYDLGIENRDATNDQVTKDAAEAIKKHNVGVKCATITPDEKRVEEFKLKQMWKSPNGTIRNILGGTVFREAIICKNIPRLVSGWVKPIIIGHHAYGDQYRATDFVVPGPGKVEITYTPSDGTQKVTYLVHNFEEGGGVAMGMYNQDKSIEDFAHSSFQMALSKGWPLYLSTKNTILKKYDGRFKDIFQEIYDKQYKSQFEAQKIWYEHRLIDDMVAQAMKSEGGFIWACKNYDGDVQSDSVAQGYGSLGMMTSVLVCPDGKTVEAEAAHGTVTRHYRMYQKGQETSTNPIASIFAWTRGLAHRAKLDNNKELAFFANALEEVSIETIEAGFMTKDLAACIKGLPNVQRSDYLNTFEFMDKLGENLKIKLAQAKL
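IDH1-R132H (0.5 ug/mL dispensed) in pH 7.5 Tris buffer was preincubated 30 min with compound, then given a substrate mix of 0.016 mM NADPH and 2 mM alpha-KG for 80 min at room temperature; remaining NADPH was read by diaphorase/resazurin fluorescence.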
rTrxR1 inhibitor: qHTS Assay for Inhibitors of Mammalian Selenoprotein Thioredoxin Reductase 1 (TrxR1): qHTS | 390,000 tested, 1% active | Potency, µM (highest dose often 114 µM), for the others: top-dose activity change, negative = inhibition, hits mostly inhibitors | AID 588453, 2011 | Thioredoxin reductase 1, cytoplasmic (Rattus norvegicus), O89049 | recombinant rTrxR1, NADPH fluorescence consumption, selenite substrate; note: potency is the fitted concentration of half-maximal effect; % is set by controls: 0 for no effect and ±100 for the full control effect; nearly all actives have a fitted effect of over 65% in size
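Rat TrxR1 (90 nM in the dispensed reagent) was pre-reduced with 400 uM NADPH for 5 min at room temperature, then incubated with compound for 15 min. After 400 uM selenite was added, NADPH fluorescence (Ex 340/Em 450 nm) was followed for 8 min.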
Starred values were filed as active, the others as inactive; i = inactive; u = inconclusive; x = no result given; [ ] = dose if it differs, or a comment. Unless noted, calls come from the whole dose curve; as a rule, active = well fitted curve in the direction sought with a large enough effect; inconclusive = small, poorly fitted or top-dose-only effect, or another doubt; inactive = no such curve, though single readings can be large; an effect the other way counts as inactive or inconclusive.

SMILES	BRCA1 expr up	TrxR1 substrate	IL-2 act	Giardia killer	mIDH1 inhibitor	rTrxR1 inhibitor
CCOC(=O)c1ccc(COC(=O)c2ccc3c(c2)-c2ccccc2C3=O)cc1	-21%	1%	14	0	0%	8%
CCCc1cc(=O)oc2c3c(ccc12)OCN(Cc1ccc(OC)cc1)C3	5%	i	x	33	-15%	-35%
Cn1c(=O)n(C)c2cc(CNCc3ccc(C(=O)O)cc3)ccc21	x	3%[57.1 µM]	x	x	-2%	25%[57.1 µM]
Cc1cccc(N2CCN(C(=O)C3CCCN(S(=O)(=O)c4cccc5nsnc45)C3)CC2)c1C (stereo not given)	3%	-12%	x	x	-3%	-8%
CCOc1ccccc1N(C(=O)CNS(=O)(=O)c1ccccc1)C(CC)C(=O)NCc1ccco1 (stereo not given)	-31%	-2%	-1	5	6%	25µM*
N#CC(C(=O)c1ccco1)c1ccccn1 (stereo not given)	14µM*	2%	0	8	1%	12%
O=C1CSC(=S)N1/N=C/c1cc(Br)c(O)c(Br)c1	-31%	-15%	6	-12	-2%	79µM*
CCc1ccc(C2c3c(-c4cc(C)ccc4O)n[nH]c3C(=O)N2CCO)cc1 (stereo not given)	x	-1%	x	x	-22%	21%
CSc1nnc(-c2ccco2)c(-c2ccco2)n1	-35%	-9%	0	6	8%	16µM*
Cc1cccc(/C=N/NC(=O)Cc2cccs2)c1	11µM*	-2%	0	-12	6%	-11%
Cc1nc2nc(C)c(CCC(=O)NCc3cccc(Cl)c3)c(C)n2n1	0%	1%	x	x	-6%	13%
COc1ccc(N2CCN(C(=O)C3CCN(S(=O)(=O)c4cccc5nonc45)CC3)CC2)cc1	x	-13%[57.1 µM]	x	x	-12%	-7%[57.1 µM]
Cc1ccc(C)n1-c1nnc(N2CCCC(C(=O)Nc3ccccc3Br)C2)s1 (stereo not given)	x	0%	x	x	x	u
Cn1c2ccccc2c(=O)c2ccc(C#Cc3ccccn3)cc21	11µM*	25%[57.1 µM]	0	8	-10%	27%[57.1 µM]
O=C(Nc1ccc2[nH]ccc2c1)c1ccccc1	0%	3%	3	u	-6%	14%[57.1 µM]
Nc1c(C(=O)N/N=C/c2cccnc2)oc2nc(-c3ccccc3)cc(-c3ccco3)c12	-23%	9%[57.1 µM]	318*	-11	8%	27%[57.1 µM]
NC(=O)c1ccccc1OCC(=O)Nc1ccc2c(c1)OCCO2	3.5µM*	3%	1	0	8%	17%
Brc1cccc(CNc2nc3ccccc3n2CCN2CCCCC2)c1	-38%	5%	-1	-12	5%	18%
O=C(CN1C(=O)NC2(CCCC2)C1=O)Oc1ccc2ccc(=O)oc2c1	1%	855%	1	10	6%	79µM*
Cc1c(C(=O)N2CCc3ccccc32)oc2c1C(=O)CC(C)(C)C2	13µM*	8%	-1	0	-1%	-2%
COc1ccc(-c2nc(CS(=O)CC(=O)NC3CCCCCC3)c(C)o2)cc1 (stereo not given)	1%	3%	1	0	-5%	u
CCCNC(=O)/C=C/c1ccc(C(C)C)cc1	13µM*	1%	0	-3	9%	-7%
Cc1cccc(NC(=O)c2ccc(OC3CSC3)cc2)c1	11µM*	8%	0	-7	2%	14%
Cn1ncc2c(N3CCN(c4ccccc4Cl)CC3)ncnc21	x	-3%[57.1 µM]	x	x	10%	3%[57.1 µM]
COc1ccc(C2=NN3C(C2)c2ccccc2OC3c2cccs2)cc1 (stereo not given)	10µM*	4%[57.1 µM]	-1	-23	4%	-52%
SMILES	BRCA1 expr up	TrxR1 substrate	IL-2 act	Giardia killer	mIDH1 inhibitor	rTrxR1 inhibitor
Nc1ccc2nc3c(=O)n(C4CCCCC4)c(=O)[nH]c3nc2c1	7.1µM*	1%	2	16	1%	8%
O=S(=O)(c1ccc(Cl)cc1)N1CCN(Cc2ccc(O)c3ncccc23)CC1	-85%	-5%[57.1 µM]	2	5	7%	4%[57.1 µM]
C(=C\c1ccnc2ccccc12)/c1ccc2ccccc2n1	x	177%	x	x	x	47%
Cc1cccc(NS(=O)(=O)c2ccc3c(c2)CC(C)N3C(=O)C2CCC2)c1C (stereo not given)	x	0%	x	x	18%	19%
COc1ccc2cc(CCNC(=O)c3cc4ccccc4o3)c(=O)[nH]c2c1	-14%	-1%	-1	24	-15%	-1%
CC[N+](C)(C)c1ccc(/C=C/c2ccnc3ccccc23)cc1	x	-3%	x	x	x	-3%
Cc1ccc(NC(=O)c2nc(S(=O)(=O)Cc3ccccc3F)ncc2Cl)cc1C	-29%	-6%	x	x	x	3.2µM*
N#CC1=C(N)C(C#N)(C#N)C(c2cccnc2)C2CN(C(=O)OCc3ccccc3)CC=C12 (stereo not given)	-15%	2%	-1	-1	52µM*	u
O=C(Cc1csc(NC(=O)Nc2ccc(Cl)cc2)n1)NCc1ccccn1	11µM*	0%	0	-6	2%	12%
CCOC(=O)c1ccc(N2CCN(c3cc(C)ccc3C)CC2)c(NC(=O)Nc2ccccc2)c1	x	9%[57.1 µM]	x	x	-12%	34%[57.1 µM]
Cn1c(SCC(=O)C(C)(C)C)nnc1-c1cccnc1	23%	-1%	-2	-13	-6%	4%
COc1ccc(-c2nnc(-c3cccs3)o2)cc1OC	5µM*	75%	-1	16	7%	u
Cn1cc(Cl)c(/C(N)=N/OC(=O)c2ccccc2C(F)(F)F)n1	11µM*	3%	-1	0	-2%	31%
COC(=O)c1c(N2C(=O)CC(Sc3ccccc3C(=O)O)C2=O)sc2c1CCCC2 (stereo not given)	-7%	3%	-2	-5	-4%	79µM*
O=C(CCC1N=C2c3ccccc3N=C(SCc3ccc(F)cc3)N2C1=O)NC1CCCCC1 (stereo not given)	x	9%[57.1 µM]	x	x	3%	7%[57.1 µM]
COc1ccccc1N1C(=O)CC(Nc2ccc(N3CCOCC3)cc2)C1=O (stereo not given)	-11%	6%[57.1 µM]	-1	27	9%	7.9µM*
O=S(=O)(c1ccc2nc(Nc3ccc(Br)cc3F)ccc2c1)N1CCCCC1	x	2%[57.1 µM]	x	x	3%	-3%[57.1 µM]
CCOC(=O)c1c(-c2ccc(C)cc2)csc1NC(=O)c1nc(SCC)ncc1Cl	x	-4%	x	x	-23%	17%
